# Experimental data as given in paper PMC7862700, “An all-to-all approach to the identification of sequence-specific readers for epigenetic DNA modifications on cytosine”.
# Columns and labels:
# Test in all cases: DAPPL (digital affinity profiling via proximity ligation, sequencing); 10 mM Tris-HCl pH 7.5, 50 mM NaCl, 1 mM DTT, 4% glycerol, room temperature, 30 min; GST-TFs on glutathione beads, 16-mer random dsDNA library, 0.1% formaldehyde crosslink after washing; high values mean tight binding
# [1] = target: T1, FLI1 (Homo sapiens, UniProt Q01543 1-452); conditions: protein: recombinant; tags: N-terminal GST; dsDNA, one strand shown
# T1 sequence: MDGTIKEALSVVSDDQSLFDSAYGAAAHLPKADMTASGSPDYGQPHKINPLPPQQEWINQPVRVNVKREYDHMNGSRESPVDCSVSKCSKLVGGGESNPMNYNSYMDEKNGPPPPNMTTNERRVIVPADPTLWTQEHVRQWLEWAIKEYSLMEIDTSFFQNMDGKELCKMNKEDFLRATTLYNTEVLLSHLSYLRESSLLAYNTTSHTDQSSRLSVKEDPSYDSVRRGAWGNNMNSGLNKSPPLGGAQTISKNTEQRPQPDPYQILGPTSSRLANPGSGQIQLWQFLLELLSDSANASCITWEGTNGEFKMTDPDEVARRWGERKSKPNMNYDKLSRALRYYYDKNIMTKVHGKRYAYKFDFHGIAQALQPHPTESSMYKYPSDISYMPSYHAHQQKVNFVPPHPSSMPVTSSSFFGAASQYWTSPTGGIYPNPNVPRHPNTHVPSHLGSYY
# In short: (§1)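 Each value of binding signal is a hexamer's read frequency for a factor divided by the same hexamer's frequency in the tag-only sample. Barcoded, bead-captured GST fusions of human transcription factors made in yeast were pooled with that sample and incubated with 200 nmole of a random double-stranded 16-mer DNA library in Tris/NaCl/DTT/glycerol buffer at room temperature for 30 min. Washing, 0.1% formaldehyde crosslinking, proximity ligation, PCR and Illumina NextSeq500 sequencing followed.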
# [2] = target: T2, ELK1 (Homo sapiens, UniProt P19419 1-428); conditions: protein: recombinant; tags: N-terminal GST; dsDNA, one strand shown
# T2 sequence: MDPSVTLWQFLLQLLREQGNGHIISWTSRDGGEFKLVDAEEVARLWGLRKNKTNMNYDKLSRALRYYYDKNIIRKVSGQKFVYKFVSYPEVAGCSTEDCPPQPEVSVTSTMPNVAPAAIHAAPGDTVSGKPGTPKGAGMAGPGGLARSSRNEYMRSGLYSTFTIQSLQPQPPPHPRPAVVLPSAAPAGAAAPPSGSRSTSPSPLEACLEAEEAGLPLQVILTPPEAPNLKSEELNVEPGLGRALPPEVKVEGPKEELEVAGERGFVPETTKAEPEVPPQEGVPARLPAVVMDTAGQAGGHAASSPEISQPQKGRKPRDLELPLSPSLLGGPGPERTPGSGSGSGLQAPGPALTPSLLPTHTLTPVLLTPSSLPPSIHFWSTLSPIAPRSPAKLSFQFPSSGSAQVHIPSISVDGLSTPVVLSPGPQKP
# In short: as §1
# [3] = target: T3, GABPA (Homo sapiens, UniProt Q06546 1-454); conditions: protein: recombinant; tags: N-terminal GST; dsDNA, one strand shown
# T3 sequence: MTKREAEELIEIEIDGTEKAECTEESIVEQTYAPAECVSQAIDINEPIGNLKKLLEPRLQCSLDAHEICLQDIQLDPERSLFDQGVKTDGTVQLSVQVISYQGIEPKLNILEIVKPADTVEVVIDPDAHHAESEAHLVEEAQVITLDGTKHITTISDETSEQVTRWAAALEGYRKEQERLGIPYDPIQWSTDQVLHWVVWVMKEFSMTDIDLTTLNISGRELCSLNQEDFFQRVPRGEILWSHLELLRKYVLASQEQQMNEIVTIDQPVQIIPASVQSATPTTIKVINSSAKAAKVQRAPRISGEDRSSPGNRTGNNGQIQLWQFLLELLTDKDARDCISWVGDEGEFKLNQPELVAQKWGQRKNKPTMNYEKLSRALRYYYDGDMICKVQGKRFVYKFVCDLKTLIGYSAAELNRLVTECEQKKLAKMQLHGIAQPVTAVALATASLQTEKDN
# In short: as §1
# [4] = target: T4, ERG (Homo sapiens, UniProt P11308 1-479); conditions: protein: recombinant; tags: N-terminal GST; dsDNA, one strand shown
# T4 sequence: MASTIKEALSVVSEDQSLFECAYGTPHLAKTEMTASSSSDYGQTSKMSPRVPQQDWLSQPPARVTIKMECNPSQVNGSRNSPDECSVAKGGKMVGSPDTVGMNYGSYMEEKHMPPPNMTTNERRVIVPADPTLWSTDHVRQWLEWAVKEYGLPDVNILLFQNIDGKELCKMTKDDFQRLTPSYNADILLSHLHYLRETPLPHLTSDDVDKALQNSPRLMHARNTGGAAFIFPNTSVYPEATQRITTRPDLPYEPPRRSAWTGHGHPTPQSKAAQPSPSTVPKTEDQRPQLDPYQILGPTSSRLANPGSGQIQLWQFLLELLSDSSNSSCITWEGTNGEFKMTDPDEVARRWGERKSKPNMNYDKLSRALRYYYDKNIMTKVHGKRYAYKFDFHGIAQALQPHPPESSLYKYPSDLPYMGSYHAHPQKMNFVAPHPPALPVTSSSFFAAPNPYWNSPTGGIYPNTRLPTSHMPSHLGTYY
# In short: as §1
# [5] = target: ELF1 (Homo sapiens, UniProt P32519 1-619); conditions: protein: recombinant; tags: N-terminal GST; dsDNA, one strand shown
# In short: as §1
# [6] = target: T5, EHF (Homo sapiens, UniProt Q9NZC4 1-300); conditions: protein: recombinant; tags: N-terminal GST; dsDNA, one strand shown
# T5 sequence: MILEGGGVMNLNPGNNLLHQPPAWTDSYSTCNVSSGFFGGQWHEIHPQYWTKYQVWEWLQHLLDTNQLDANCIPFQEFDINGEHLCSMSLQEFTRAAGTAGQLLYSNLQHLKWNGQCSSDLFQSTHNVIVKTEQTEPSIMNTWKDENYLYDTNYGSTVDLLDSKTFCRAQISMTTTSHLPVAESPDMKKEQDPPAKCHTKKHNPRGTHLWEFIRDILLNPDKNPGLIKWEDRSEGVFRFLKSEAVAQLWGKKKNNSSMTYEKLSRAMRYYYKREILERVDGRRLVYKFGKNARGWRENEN
# In short: as §1
# [7] = target: SPI1 (Homo sapiens, UniProt P17947 1-270); conditions: protein: recombinant; tags: N-terminal GST; dsDNA, one strand shown
# In short: as §1
# [8] = target: SPIB (Homo sapiens, UniProt Q01892 1-262); conditions: protein: recombinant; tags: N-terminal GST; dsDNA, one strand shown
# In short: as §1
# [9] = target: T6, ELK3 (Homo sapiens, UniProt P41970 1-407); conditions: protein: recombinant; tags: N-terminal GST; dsDNA, one strand shown
# T6 sequence: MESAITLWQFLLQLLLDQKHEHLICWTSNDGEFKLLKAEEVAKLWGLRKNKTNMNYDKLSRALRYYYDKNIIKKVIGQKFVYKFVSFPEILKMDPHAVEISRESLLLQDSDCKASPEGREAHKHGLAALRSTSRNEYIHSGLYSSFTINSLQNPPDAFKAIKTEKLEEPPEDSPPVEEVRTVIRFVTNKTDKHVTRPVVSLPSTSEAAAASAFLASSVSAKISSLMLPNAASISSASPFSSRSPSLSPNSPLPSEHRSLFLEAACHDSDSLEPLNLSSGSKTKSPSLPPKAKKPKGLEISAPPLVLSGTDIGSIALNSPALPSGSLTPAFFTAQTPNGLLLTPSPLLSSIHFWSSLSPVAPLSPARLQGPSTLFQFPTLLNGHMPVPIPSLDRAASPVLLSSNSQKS
# In short: as §1
# [10] = target: T7, FEV (Homo sapiens, UniProt Q99581 1-238); conditions: protein: recombinant; tags: N-terminal GST; dsDNA, one strand shown
# T7 sequence: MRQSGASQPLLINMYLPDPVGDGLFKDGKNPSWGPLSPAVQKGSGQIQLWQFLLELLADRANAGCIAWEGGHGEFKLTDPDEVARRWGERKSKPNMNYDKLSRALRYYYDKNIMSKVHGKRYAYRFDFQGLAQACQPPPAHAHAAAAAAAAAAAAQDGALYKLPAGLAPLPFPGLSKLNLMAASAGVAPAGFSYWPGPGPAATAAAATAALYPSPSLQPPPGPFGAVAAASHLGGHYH
# In short: as §1
# [11] = target: ETV5 (Homo sapiens, UniProt P41161 1-510); conditions: protein: recombinant; tags: N-terminal GST; dsDNA, one strand shown
# In short: as §1
# [12] = target: HSF1 (Homo sapiens, UniProt Q00613 1-529); conditions: protein: recombinant; tags: N-terminal GST; chain copies: 3; dsDNA, one strand shown
# In short: as §1
# [13] = target: T8, SPIC (Homo sapiens, UniProt Q8N5J4 1-248); conditions: protein: recombinant; tags: N-terminal GST; dsDNA, one strand shown
# T8 sequence: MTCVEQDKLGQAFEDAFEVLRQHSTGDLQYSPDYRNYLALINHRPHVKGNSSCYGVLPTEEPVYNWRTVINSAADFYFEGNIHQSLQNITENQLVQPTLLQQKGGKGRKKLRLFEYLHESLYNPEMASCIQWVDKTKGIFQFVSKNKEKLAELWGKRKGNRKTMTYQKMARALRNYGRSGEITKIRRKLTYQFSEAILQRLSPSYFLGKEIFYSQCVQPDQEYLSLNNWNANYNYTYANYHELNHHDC
# In short: as §1
# [14] = target: ELF4 (Homo sapiens, UniProt Q99607 1-663); conditions: protein: recombinant; tags: N-terminal GST; dsDNA, one strand shown
# In short: as §1
# [15] = target: T9, ELK4 (Homo sapiens, UniProt P28324-2 1-405); conditions: protein: recombinant; tags: N-terminal GST; dsDNA, one strand shown
# T9 sequence: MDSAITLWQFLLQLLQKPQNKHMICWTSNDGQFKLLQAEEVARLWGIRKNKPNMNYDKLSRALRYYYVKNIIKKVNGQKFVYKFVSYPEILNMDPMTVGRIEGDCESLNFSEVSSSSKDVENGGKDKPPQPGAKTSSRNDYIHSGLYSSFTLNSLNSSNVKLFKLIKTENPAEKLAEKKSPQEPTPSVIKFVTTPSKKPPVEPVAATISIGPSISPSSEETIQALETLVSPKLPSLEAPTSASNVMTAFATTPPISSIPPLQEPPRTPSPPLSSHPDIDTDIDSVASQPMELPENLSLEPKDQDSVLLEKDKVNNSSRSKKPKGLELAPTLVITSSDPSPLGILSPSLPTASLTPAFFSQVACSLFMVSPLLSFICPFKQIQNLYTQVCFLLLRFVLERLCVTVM
# In short: as §1
# [16] = target: T10, ETV2 (Homo sapiens, UniProt O00321 1-342); conditions: protein: recombinant; tags: N-terminal GST; dsDNA, one strand shown
# T10 sequence: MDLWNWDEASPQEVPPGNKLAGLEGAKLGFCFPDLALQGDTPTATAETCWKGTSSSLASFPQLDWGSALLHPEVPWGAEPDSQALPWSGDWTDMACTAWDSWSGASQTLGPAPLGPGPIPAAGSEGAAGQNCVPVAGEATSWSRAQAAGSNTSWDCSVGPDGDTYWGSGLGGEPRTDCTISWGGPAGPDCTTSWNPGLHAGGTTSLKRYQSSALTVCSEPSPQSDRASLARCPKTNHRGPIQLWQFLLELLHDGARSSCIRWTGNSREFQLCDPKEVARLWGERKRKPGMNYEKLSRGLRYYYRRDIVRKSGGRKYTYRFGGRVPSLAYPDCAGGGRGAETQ
# In short: as §1
# [17] = target: T11, ELF3 (Homo sapiens, UniProt P78545 1-371); conditions: protein: recombinant; tags: N-terminal GST; dsDNA, one strand shown
# T11 sequence: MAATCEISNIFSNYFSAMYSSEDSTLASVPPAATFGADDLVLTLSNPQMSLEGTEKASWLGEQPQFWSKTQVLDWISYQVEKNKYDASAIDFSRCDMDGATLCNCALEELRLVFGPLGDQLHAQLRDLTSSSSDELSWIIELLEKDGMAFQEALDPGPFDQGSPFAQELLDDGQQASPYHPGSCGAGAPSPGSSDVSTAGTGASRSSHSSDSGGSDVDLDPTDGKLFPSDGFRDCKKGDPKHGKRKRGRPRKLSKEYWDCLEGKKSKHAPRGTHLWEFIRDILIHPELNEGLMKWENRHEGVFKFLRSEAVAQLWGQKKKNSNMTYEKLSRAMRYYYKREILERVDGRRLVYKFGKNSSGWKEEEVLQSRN
# In short: as §1
# [18] = target: CRX (Homo sapiens, UniProt O43186 1-299); conditions: protein: recombinant; tags: N-terminal GST; dsDNA, one strand shown
# In short: as §1
# [19] = target: ETV1 (Homo sapiens, UniProt P50549 1-477); conditions: protein: recombinant; tags: N-terminal GST; dsDNA, one strand shown
# In short: as §1
# Chain of ETV1 (P50549 whole entry): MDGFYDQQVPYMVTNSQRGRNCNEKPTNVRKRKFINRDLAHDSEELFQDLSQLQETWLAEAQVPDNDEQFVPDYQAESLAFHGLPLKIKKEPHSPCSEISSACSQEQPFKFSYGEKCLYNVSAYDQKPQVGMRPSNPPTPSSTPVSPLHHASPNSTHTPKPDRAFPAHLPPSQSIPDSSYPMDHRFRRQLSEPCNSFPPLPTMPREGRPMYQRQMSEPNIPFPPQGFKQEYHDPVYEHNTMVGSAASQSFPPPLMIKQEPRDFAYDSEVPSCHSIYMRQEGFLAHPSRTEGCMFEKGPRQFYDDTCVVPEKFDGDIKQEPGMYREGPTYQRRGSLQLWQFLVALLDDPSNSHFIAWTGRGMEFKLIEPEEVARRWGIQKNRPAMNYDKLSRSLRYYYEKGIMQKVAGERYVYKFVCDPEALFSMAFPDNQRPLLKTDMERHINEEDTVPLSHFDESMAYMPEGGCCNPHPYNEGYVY
# Chain of CRX (O43186 whole entry): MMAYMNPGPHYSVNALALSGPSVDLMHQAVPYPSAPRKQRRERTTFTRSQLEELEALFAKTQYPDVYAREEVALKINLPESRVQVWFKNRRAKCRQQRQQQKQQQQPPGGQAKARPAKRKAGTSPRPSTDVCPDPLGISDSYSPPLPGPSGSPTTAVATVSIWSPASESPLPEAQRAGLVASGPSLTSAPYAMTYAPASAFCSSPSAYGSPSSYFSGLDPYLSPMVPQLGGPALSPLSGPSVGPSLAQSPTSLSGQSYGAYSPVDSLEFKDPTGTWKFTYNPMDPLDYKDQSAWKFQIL
# Chain of SPIB (Q01892 whole entry): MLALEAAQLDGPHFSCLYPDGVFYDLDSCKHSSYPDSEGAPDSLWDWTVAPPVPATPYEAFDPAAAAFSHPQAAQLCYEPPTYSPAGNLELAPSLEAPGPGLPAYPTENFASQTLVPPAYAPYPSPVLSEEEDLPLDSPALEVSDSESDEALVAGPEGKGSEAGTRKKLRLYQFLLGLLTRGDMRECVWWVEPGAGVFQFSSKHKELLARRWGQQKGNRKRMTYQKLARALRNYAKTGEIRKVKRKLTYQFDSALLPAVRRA
# Chain of HSF1 (Q00613 whole entry): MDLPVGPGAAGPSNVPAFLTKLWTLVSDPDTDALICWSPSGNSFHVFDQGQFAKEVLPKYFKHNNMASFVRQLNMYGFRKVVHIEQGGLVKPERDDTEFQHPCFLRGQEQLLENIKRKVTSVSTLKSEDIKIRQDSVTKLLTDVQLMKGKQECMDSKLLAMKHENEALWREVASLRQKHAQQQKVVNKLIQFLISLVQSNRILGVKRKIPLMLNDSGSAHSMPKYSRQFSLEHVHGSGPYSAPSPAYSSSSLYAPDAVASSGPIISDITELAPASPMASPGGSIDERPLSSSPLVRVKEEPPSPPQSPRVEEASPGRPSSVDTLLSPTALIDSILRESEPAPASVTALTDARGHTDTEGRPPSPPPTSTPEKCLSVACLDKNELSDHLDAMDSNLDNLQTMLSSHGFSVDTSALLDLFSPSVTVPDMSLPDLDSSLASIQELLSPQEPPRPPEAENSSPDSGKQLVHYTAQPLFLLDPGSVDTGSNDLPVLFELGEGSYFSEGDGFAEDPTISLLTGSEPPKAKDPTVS
# Chain of ETV5 (P41161 whole entry): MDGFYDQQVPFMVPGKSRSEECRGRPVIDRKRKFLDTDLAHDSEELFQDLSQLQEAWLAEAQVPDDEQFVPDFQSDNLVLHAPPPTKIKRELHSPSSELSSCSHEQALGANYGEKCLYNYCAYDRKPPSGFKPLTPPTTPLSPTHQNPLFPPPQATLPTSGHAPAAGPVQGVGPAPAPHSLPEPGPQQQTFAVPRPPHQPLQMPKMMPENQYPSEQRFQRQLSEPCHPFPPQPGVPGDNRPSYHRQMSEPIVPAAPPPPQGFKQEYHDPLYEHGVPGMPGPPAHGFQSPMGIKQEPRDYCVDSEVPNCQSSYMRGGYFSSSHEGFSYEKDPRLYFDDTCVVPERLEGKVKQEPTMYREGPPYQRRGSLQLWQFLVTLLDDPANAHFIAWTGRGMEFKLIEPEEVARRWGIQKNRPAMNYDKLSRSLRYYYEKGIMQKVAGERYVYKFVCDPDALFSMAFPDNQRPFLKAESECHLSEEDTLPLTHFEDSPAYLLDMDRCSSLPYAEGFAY
# Chain of ELF4 (Q99607 whole entry): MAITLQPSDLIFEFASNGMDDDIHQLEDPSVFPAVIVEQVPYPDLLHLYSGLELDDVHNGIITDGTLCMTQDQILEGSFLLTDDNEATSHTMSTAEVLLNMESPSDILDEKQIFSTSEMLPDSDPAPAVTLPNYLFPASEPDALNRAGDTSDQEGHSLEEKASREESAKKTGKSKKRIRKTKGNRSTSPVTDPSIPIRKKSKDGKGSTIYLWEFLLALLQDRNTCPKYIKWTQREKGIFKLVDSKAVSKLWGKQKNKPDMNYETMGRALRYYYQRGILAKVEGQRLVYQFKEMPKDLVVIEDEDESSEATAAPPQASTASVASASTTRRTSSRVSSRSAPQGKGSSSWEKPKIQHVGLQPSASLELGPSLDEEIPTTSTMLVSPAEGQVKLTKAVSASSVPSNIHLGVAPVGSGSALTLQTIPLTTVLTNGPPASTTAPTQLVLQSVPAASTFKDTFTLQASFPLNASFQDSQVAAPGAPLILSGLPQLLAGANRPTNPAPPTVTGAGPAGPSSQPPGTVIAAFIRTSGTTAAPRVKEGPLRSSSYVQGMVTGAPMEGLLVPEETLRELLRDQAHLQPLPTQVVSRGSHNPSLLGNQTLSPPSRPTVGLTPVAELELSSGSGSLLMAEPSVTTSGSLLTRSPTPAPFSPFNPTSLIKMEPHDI
# Chain of ELF1 (P32519 whole entry): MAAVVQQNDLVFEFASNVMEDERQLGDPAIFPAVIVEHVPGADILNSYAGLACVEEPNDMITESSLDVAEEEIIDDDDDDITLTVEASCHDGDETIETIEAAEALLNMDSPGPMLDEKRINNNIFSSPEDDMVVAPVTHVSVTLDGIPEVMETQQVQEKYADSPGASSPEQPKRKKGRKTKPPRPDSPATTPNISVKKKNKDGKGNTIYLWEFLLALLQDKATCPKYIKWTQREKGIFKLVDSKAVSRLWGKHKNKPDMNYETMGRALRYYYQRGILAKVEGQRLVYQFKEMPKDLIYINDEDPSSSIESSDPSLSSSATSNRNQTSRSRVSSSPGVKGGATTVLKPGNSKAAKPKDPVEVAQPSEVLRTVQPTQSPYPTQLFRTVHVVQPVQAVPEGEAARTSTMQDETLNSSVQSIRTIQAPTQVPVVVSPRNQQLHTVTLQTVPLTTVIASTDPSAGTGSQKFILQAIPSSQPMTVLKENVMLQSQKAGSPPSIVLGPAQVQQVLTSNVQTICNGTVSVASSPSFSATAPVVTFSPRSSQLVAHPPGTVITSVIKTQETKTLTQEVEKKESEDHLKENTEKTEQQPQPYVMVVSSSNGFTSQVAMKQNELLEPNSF
sequence,measurement,setting,value
CTACAC,binding signal,[1],"1.3 fold enrichment (6-mer frequency, TF over GST control)"
same,binding signal,[2],"1.27 fold enrichment (6-mer frequency, TF over GST control)"
same,binding signal,[3],"1.34 fold enrichment (6-mer frequency, TF over GST control)"
same,binding signal,[4],"1.34 fold enrichment (6-mer frequency, TF over GST control)"
same,binding signal,[5],"1.33 fold enrichment (6-mer frequency, TF over GST control)"
same,binding signal,[6],"1.36 fold enrichment (6-mer frequency, TF over GST control)"
same,binding signal,[7],"1.21 fold enrichment (6-mer frequency, TF over GST control)"
same,binding signal,[8],"1.33 fold enrichment (6-mer frequency, TF over GST control)"
same,binding signal,[9],"1.27 fold enrichment (6-mer frequency, TF over GST control)"
same,binding signal,[10],"1.27 fold enrichment (6-mer frequency, TF over GST control)"
same,binding signal,[11],"1.26 fold enrichment (6-mer frequency, TF over GST control)"
same,binding signal,[12],"1.11 fold enrichment (6-mer frequency, TF over GST control)"
same,binding signal,[13],"1.32 fold enrichment (6-mer frequency, TF over GST control)"
same,binding signal,[14],"1.17 fold enrichment (6-mer frequency, TF over GST control)"
same,binding signal,[15],"1.23 fold enrichment (6-mer frequency, TF over GST control)"
same,binding signal,[16],"1.19 fold enrichment (6-mer frequency, TF over GST control)"
same,binding signal,[17],"1.39 fold enrichment (6-mer frequency, TF over GST control)"
same,binding signal,[18],"1.05 fold enrichment (6-mer frequency, TF over GST control)"
same,binding signal,[19],"1.28 fold enrichment (6-mer frequency, TF over GST control)"
